Test results: PubChem BioAssay AID1159580 (chemical genetic matrix, 2015)
Several values for one entry are separate records, joined by “and”; a condition that tells them apart may be missing. Equal entries are not always repeated. Screen size: about 5,500 compounds; about 2,000 (36%) were called active. Roughly 18% stayed inconclusive and do not appear here. Rule as the data show it: active = normalized growth mostly below about 0.91 (no sharp cut-off); inconclusive = no clear call, values can overlap the other calls; inactive = mostly above about 0.92. Some of the results follow.

Test: chemical genetic growth profiling, strain panel (AID 1159580);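 also: tested at 20 µM; growth read once vehicle control cultures reached saturation at 30 °C; 1 = growth at the plate median or of vehicle wells; lower values mean less growth of the strain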
Conditions: S. cerevisiae deletion strains, growth OD

Measured: normalized growth

Cc1cccc(C)c1NC(=O)C1CCCCN1C (configuration not stated)
inactive: locus YAL013W, strain DEP1, active compounds read low 1.02 | locus YAL021C, strain ccr4, active compounds read low 1.02 | locus YAL026C, strain drs2, active compounds read low 0.993 | locus YAL030W, strain snc1, active compounds read low 0.985 | locus YBL061C, strain skt5, active compounds read low 0.979 | locus YBR009C, strain hhf1, active compounds read low 0.989 | locus YBR021W, strain FUR4, active compounds read low 1 | locus YBR023C, strain chs3, active compounds read low 0.991 | locus YBR171W, strain sec66, active compounds read low 0.977 | locus YBR229C, strain ROT2, active compounds read low 1.01 | locus YBR231C, strain swc5, active compounds read low 0.993 | locus YBR279W, strain paf1, active compounds read low 0.991 | locus YCL011C, strain gbp2, active compounds read low 0.988 | locus YCL016C, strain dcc1, active compounds read low 0.995 | locus YCL029C, strain bik1, active compounds read low 1.02 | locus YCL061C, strain MRC1, active compounds read low 0.975 | locus YCL069W, strain vba3, active compounds read low 0.983 | locus YCR088W, strain abp1, active compounds read low 0.992 | locus YDL005C, strain med2, active compounds read low 0.982 | locus YDL035C, strain GPR1, active compounds read low 1.01 | locus YDL040C, strain nat1, active compounds read low 0.986 | locus YDL074C, strain BRE1, active compounds read low 1 | locus YDL101C, strain DUN1, active compounds read low 1.01 | locus YDL134C, strain PPH21, active compounds read low 0.99 | locus YDL185W, strain tfp1, active compounds read low 1.01 | locus YDL192W, strain arf1, active compounds read low 1.01 | locus YDR001C, strain nth1, active compounds read low 0.985 | locus YDR069C, strain doa4, active compounds read low 1 | locus YDR101C, strain arx1, active compounds read low 1 | locus YDR137W, strain rgp1, active compounds read low 0.984 | locus YDR150W, strain NUM1, active compounds read low 1 | locus YDR159W, strain sac3, active compounds read low 0.983 | locus YDR162C, strain NBP2, active compounds read low 0.994 | locus YDR195W, strain ref2 0.986 | locus YDR297W, strain sur2, active compounds read low 0.992 | locus YDR318W, strain mcm21, active compounds read low 1.01 | locus YDR334W, strain swr1, active compounds read low 0.982 | locus YDR335W, strain msn5, active compounds read low 0.989 | locus YDR388W, active compounds read low 1.01 | locus YDR392W, strain spt3, active compounds read low 0.996 | locus YDR502C, strain sam2, active compounds read low 1.01 | locus YEL003W, strain gim4, active compounds read low 0.986 | locus YEL037C, strain rad23, active compounds read low 0.996 | locus YEL061C, strain CIN8 (second series), active compounds read low 0.992 | locus YEL061C, strain CIN8, active compounds read low 1 | locus YER015W, strain faa2, active compounds read low 0.988 | locus YER016W, strain bim1, active compounds read low 0.983 | locus YER110C, active compounds read low 1.02 | locus YER111C, strain swi4, active compounds read low 0.994 | locus YER155C, strain BEM2 (second series), active compounds read low 0.982 | locus YER155C, strain BEM2, active compounds read low 0.99 | locus YER167W, strain BCK2, active compounds read low 1 | locus YFR010W, strain ubp6, active compounds read low 0.984 | locus YGL078C, strain dbp3, active compounds read low 1.01 | locus YGL086W, strain mad1, active compounds read low 1 | locus YGL167C, strain pmr1, active compounds read low 0.995 | locus YGL173C, strain kem1, active compounds read low 0.988 | locus YGL227W, strain vid30, active compounds read low 0.98 | locus YGL240W, strain doc1, active compounds read low 0.981 | locus YGL248W, strain PDE1, active compounds read low 1 | locus YGL253W, strain hxk2, active compounds read low 0.982 | locus YGR078C, strain PAC10, active compounds read low 0.996 | locus YGR135W, strain pre9, active compounds read low 1 | locus YGR229C, strain SMI1, active compounds read low 1 | locus YGR252W, strain gcn5, active compounds read low 0.963 | locus YHR013C, strain ard1, active compounds read low 0.96 | locus YHR027C, strain rpn1, active compounds read low 0.986 | locus YHR030C, strain SLT2, active compounds read low 1 and 1.01 | locus YHR079C, strain IRE1 (second series), active compounds read low 1.01 | locus YHR079C, strain IRE1, active compounds read low 1.03 | locus YHR094C, strain hxt1, active compounds read low 1.01 | locus YHR129C, strain ARP1, active compounds read low 1.01 | locus YHR142W, strain chs7, active compounds read low 0.987 | locus YHR200W, strain rpn10, active compounds read low 1 | locus YIL066C, strain RNR3, active compounds read low 0.999 | locus YIL073C, strain SPO22, active compounds read low 1.01 | locus YIL125W, strain kgd1, active compounds read low 1.01 | locus YIR030C, strain dcg1, active compounds read low 1.01 | locus YJL092W, strain hpr5, active compounds read low 0.986 | locus YJL095W, strain BCK1 (second series), active compounds read low 0.989 | locus YJL095W, strain BCK1, active compounds read low 1.02 and 0.998 | locus YJL115W, strain asf1, active compounds read low 0.996 | locus YJL129C, strain trk1, active compounds read low 1.01 | locus YJL134W, strain LCB3, active compounds read low 1.01 | locus YJL154C, strain vps35, active compounds read low 0.994 | locus YJL164C, strain tpk1, active compounds read low 0.987 | locus YJL166W, strain qcr8, active compounds read low 0.993 | locus YJL168C, strain set2, active compounds read low 1.01 | locus YJL187C, strain SWE1 (second series), active compounds read low 1.01 | locus YJL187C, strain SWE1, active compounds read low 0.985 | locus YJR043C, strain POL32, active compounds read low 1.02 | locus YJR066W, strain TOR1, active compounds read low 0.986
